Results reported in PubChem BioAssay AID651800 (The Scripps Research Institute Molecular Screening Center, 2012).
Out of some 360,000 compounds screened, about 1,300 (0.36%) were called active. This excerpt belongs to a sample that is enriched for actives. Values without a mark were called inactive. Cut-off read from the data, not from the text of the source: active = inhibition above about 19%; inactive = the rest.

Test system: T-cell receptor (TCR)
Experiment: inhibitors of human TCR-CD3 interaction, primary screen, biochemical, fluorescence, TAMRA-labeled TCR probe (AID 651800);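 note: recombinant mutant TCR 2C K166C tagged with TAMRA read by polarization; 0% = receptor in buffer alone and 100% = receptor with positive control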
Details: at 9.4 µM, stronger effect = higher value

Question: Which inhibition does the source give for `Cc1ccc(N(C)C(=O)Oc2cccc3ccc(C)nc23)cc1` here?
Answer: 1.25%

Question: `CCCCn1c(O)c(C(CC)=NCc2ccco2)c(=O)[nH]c1=O` was tested. Which inhibition did it give?
Answer: -3.64%

Question: How did the inhibition turn out when `CC/C(=N\NC(=O)c1ccccc1O)c1c(O)n(Cc2ccccc2)c(=O)[nH]c1=O` was run?
Answer: 28.9% (active)

Question: How did the inhibition turn out when `CCCCCCN=C(CC)c1c(O)n(CCCC)c(=O)[nH]c1=O` was run?
Answer: 0.66%

Question: How did the inhibition turn out when `COc1ccc(NC(=O)c2cn(CCC#N)nc2-c2ccc([N+](=O)[O-])cc2)cc1` was run?
Answer: 6.55%
